# Screens from PubChem BioAssay.
# CYP2C9 inhib = human CYP2C9 inhibition; P11712; CYP2C9 Supersomes, luciferin-H conversion, luminescence; inhibition, % at 5 µM; 20% of 96,000 active;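 active means blocking of liver enzyme CYP2C9 beyond about 50% at 5 µM, limit read from the data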
# Target sequence (P11712 whole entry, looked up): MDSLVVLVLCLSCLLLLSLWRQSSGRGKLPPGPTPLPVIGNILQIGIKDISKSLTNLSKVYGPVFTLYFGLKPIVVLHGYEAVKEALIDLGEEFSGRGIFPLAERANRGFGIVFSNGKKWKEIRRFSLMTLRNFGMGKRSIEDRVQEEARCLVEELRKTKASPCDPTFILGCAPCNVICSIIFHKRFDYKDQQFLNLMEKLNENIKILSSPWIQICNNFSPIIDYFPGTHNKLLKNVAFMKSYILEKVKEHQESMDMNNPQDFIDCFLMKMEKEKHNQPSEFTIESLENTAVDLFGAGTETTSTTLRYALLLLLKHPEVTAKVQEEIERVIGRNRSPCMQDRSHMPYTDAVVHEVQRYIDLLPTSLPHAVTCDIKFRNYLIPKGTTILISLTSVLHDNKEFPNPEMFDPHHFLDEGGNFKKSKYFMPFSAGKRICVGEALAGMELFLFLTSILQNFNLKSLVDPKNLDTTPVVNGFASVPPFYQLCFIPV
# CYP2C19 act = activators of human cytochrome P450 2C19. P33261. recombinant CYP2C19, luciferin-H EGE luminescence; hits give high values; 0 = fully inhibited enzyme, 1 = untreated enzyme. activation factor at 5 µM. 96,000 tested, under 10 active. AID 1025;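 active means activation factor of at least 2 at 5 µM in the primary screen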;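 further: 0 = wells with 2.5 mM tranylcypromine and 1 = vehicle-only wells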
# CYP2C19 inh = inhibitors of human CYP2C19; inhibition, % at 5 µM; P33261; CYP2C19 Supersomes, luciferin-H EGE luminescence, 30 min; 21% of 96,000 active;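 active means CYP2C19 inhibition above a set limit at 5 µM in the primary screen, cut at about 50% in these data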;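 further: plate controls were negative control wells for no effect and 2.5 mM tranylcypromine positive control for full effect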
# Cav32 inh = inhibitors of human Cav3.2 T-type calcium channel | O95180 | Cav3.2-expressing cells, Fluo-4 calcium fluorescence FDSS; hits give low values | B-score at 10 µM | 4% of 100,000 active;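 active means single-dose well whose peak fluorescence ratio is a statistical outlier from its plate by either plate-standardised score or position-corrected B-score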
# CYP2C9 act = CYP2C9 (human) activation; P11712; recombinant CYP2C9, luciferin-H conversion, luminescence; hits give high values; factor 1 = untreated enzyme, 0 = blocked; activation factor at 5 µM; 1.4% of 96,000 active;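 active means activation factor of 2 or more for CYP2C9 at a 5 µM dose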;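 further: 0 = sulfaphenazole-blocked wells and 1 = vehicle-only wells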
# The depositor's hits bear a star; nt = not tested or not shown. The list is not random: actives were taken first. Their share in the collection is about 27%.
SMILES,CYP2C9 inhib,CYP2C19 act,CYP2C19 inh,Cav32 inh,CYP2C9 act
O=C(Nn1cnnc1)c1ccccc1CCc1ccccc1,36,0.8,20,0.4,0.6
CC1CC(C)CN(C(=O)CCCn2c(=S)[nH]c3ccccc3c2=O)C1 (stereo not drawn),39,0.1,85*,-2.9,0.6
O=C(NC1CCC(NC(=O)C2CCCO2)CC1)C1CCCO1 (stereo not drawn),-9,1.1,-10,-0.012,1.1
O=C(C1CCN(S(=O)(=O)c2cccc3cccnc23)CC1)N1CCc2ccccc21,-112,0.6,43,-0.96,2.1*
O=C(N/N=C(\c1ccccc1)c1cccnc1)C(O)(c1ccccc1)c1ccccc1,67*,0.7,28,-1.2,0.3
COc1ccc(C(=O)Nn2cnc3ccccc3c2=O)c(OC)c1,-6,0.8,24,nt,1.1
O=C(O)C(Cc1ccccc1)N1C(=O)/C(=C/c2cccc3ccccc23)SC1=S (stereo not drawn),72*,0.9,12,-3,0.3
Cc1nc2scc(-c3ccco3)c2c(=O)n1/N=C/N(C)C,20,0.4,65*,0.13,0.8
Cc1ccc(N2C(=O)N(CC(=O)NC(c3ccccc3)c3ccccc3)C(=O)C2C)cc1 (stereo not drawn),23,0.8,23,-10*,0.8
CCNC(=O)n1nccc1C(C)Oc1ccccc1 (stereo not drawn),46,0.5,55*,0.084,0.5
COc1ccc(C2CN=NC23CCCc2ccccc2C3=O)cc1 (stereo not drawn),48,0.4,59*,-4.2*,0.5
COC(=O)c1ccc(NC2(C#N)C(=O)Nc3ccccc32)cc1 (stereo not drawn),71*,0.5,52*,-1,0.3
COCCOC(=O)c1c(C)oc2ccc(NS(=O)(=O)c3ccccc3)cc12,65*,0.4,63*,-2.8,0.3
COc1ccccc1C(=O)NC(C)c1nc2ccccc2[nH]1 (stereo not drawn),55*,0.4,56*,0.075,0.5
CN(Cc1ccco1)C(=O)C1CCC(=O)N1Cc1ccc(F)cc1 (stereo not drawn),8,0.9,12,-0.16,0.9
COC(=O)c1cnn(-c2cc(Oc3cccc(C)c3)ncn2)c1N,70*,0.7,35,0.089,0.3
CCCCNC(=O)CC1N=C2c3ccccc3N=C(SCC(=O)Nc3ccccc3C)N2C1=O (stereo not drawn),34,0.8,20,1,0.7
CCCCCNC(=O)C(C#N)c1nc2ccccc2nc1N1CCCC1 (stereo not drawn),-10,1.1,-8,-7.1*,1.1
Cc1cc(S(=O)(=O)Nc2ccc(C(=O)N3CCN(C(=O)c4ccco4)CC3)cc2)ccc1F,46,0.9,13,0.57,0.5
CCc1cccc(CC)c1N(COC)C(=O)Cn1nnc2ccccc21,100*,0.2,82*,-0.24,0
Cc1ccc(SCCNC(=O)c2ccc(C)c([N+](=O)[O-])c2)cc1,47,0.5,51*,-5.6*,0.5
O=C(O)Cn1nc(C(F)(F)F)c2c1CCC2,-20,0.8,21,-0.71,1.2
CC(Oc1ccc(Cl)cc1)c1ccnn1S(=O)(=O)c1ccc(Cl)cc1 (stereo not drawn),82*,0.7,30,-2.1,0.2
COc1ccc(OC)c(NC(=O)C2CCN(Cc3cnn(-c4ccccc4)c3-n3cccc3)CC2)c1,13,1,5,-8.7*,0.9
O=C(CCC(=O)c1cccs1)Nc1ccc(F)c(F)c1F,-4,0.3,66*,0.49,1
SMILES,CYP2C9 inhib,CYP2C19 act,CYP2C19 inh,Cav32 inh,CYP2C9 act
CN=c1scc(C)n1/N=C/c1ccc2c(c1)OCO2,10,0.8,17,-4*,0.9
c1ccc(-c2ncnc3nc4n(c23)CCC4)cc1,1,1,-2,0.39,1
N#C/C(=C/c1ccc(N2CCOCC2)o1)c1ccc(Br)cc1,0,0.8,25,-3.4,1
CCN(c1ccccc1)S(=O)(=O)c1ccc(F)c(C(=O)O)c1,-7,1.2,-19,-0.29,1.1
CCC(C)NC(=O)c1ccc(COc2ccccc2Cl)cc1 (stereo not drawn),7,0.9,12,-0.098,0.9
COc1ccc(Sc2ccccc2CN(C)C)cc1OC,26,0.4,57*,-0.089,0.7
O=S1(=O)CC(O)C(N2CCC(c3ccccc3)CC2)C1 (stereo not drawn),-17,1,-2,0.56,1.2
CCOc1ccc(NS(=O)(=O)c2cc(OC)ccc2OC)cc1,79*,0.5,49,-0.28,0.2
O=C(COC(=O)C1c2ccccc2Oc2ccccc21)Nc1ccc2c(c1)OCO2,58*,0.8,19,-4.3*,0.4
CN(C(=O)COC(=O)c1ccc2c(c1)OCO2)C1CCS(=O)(=O)C1 (stereo not drawn),-21,1.1,-10,-0.44,1.2
Cc1cc(OC(=O)CNC(=O)OC(C)(C)C)c2c(C)cc(=O)oc2c1,-88,0.8,17,0.43,1.9
O=C(COC(=O)c1cccc(C(=O)OCC(=O)NC2CCCCC2)n1)NC1CCCCC1,4,1,-5,-0.099,1
O=C(NCCOc1cccc(Cl)c1Cl)c1cc(-n2cnnc2)ccc1Cl,54*,0.3,70*,0.16,0.5
CCOC(=O)C1C(=O)OC(C)(C)C1C(C)C(=O)c1ccc(OC)cc1 (stereo not drawn),5,0.9,6,0.29,0.9
O=C(Nc1ccccc1[N+](=O)[O-])C1=C(O)CCn2c1nc1ccccc12,31,1,2,-0.1,0.7
N#Cc1ccccc1OCC(=O)NC(N)=O,-50,1.1,-12,0.21,1.5
COc1ccc(NC(=O)CN2CCCCC2)c([N+](=O)[O-])c1,-1,0.8,16,-0.022,1
Nc1nc(Nc2ccccc2Br)nc(C(F)(F)F)n1,54*,0.5,46,0.14,0.5
C=CCOC(=O)CC(NC(=O)c1ccccc1)c1ccccc1 (stereo not drawn),94*,0,96*,0.48,0.1
COc1ccc(S(=O)(=O)N(C)CC(=O)Nc2cccc(C(C)=O)c2)cc1,38,0.1,88*,0.89,0.6
O=C(NNC(=O)c1ccncc1)c1ccncc1,0,1.1,-12,0.077,1
C[C@H]1CC[C@H]2C(=O)N[C@H](Cc3ccccc3)C(=O)N2[C@@H]1c1ccccc1,nt,nt,nt,-0.089,nt
COC(=O)c1cc2oc(C)cc2n1CC(=O)N1CCCc2ccccc21,68*,0.3,67*,nt,0.3
